SMILES strings stand for the structures. Several values for one entry are separate records, joined by “and”; a condition that tells them apart may be missing. Equal entries are not always repeated. Records with an inconclusive call do not appear. Values without a mark were called inactive. Activity calls are given as the source filed them. Calls follow the shape of the dose curve; as a rule, active = well fitted inhibition curve with a large enough effect; inconclusive = small, poorly fitted or top-dose-only effect; inactive = flat fitted curve, though single readings scatter.

The nature of assay [1]: qHTS profiling for inhibitors of Plasmodium falciparum proliferation (AID 504749). Also: nearly all actives have a fitted effect of over 60% in size.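 As to activity, negative = inhibition: 0% = DMSO vehicle and full inhibition = artemisinin control.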 Conditions: P. falciparum in erythrocytes, SYBR Green DNA, 72 h. In outline:
(§1)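 P. falciparum-infected erythrocytes (0.3% parasitemia, 2.5% hematocrit final) were exposed to compounds for 72 h at 37 C in 5% CO2, then lysed with SYBR Green buffer overnight at room temperature; parasite DNA fluorescence was normalized to artemisinin and DMSO controls.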
In general terms: qHTS replaces the single test concentration by a dilution series.

Assay [2] deals with 3D7. Described as above. The note with it: P. falciparum in erythrocytes, SYBR Green DNA, 72 h; series mostly up to 28.7 µM. In outline:
as §1

Assay [3] deals with 7G8. Described as above. The note with it: P. falciparum in erythrocytes, SYBR Green DNA, 72 h; series mostly up to 28.7 µM. The method, boiled down: as §1
The test system of assay [4] is AA1029. The assay is described as above. The note with it: P. falciparum in erythrocytes, SYBR Green DNA, 72 h; series mostly up to 28.7 µM. The method, boiled down: as §1
The test system of assay [5] is AS120. The description is as above. The note with it: P. falciparum in erythrocytes, SYBR Green DNA, 72 h; series mostly up to 28.7 µM. In outline:
as §1

Assay [6] relates to ATS189. The description is as above. Conditions: P. falciparum in erythrocytes, SYBR Green DNA, 72 h; series mostly up to 28.7 µM. The method, boiled down:
as §1

The subject of assay [7] is ATS95. The assay is described as above. The note with it: P. falciparum in erythrocytes, SYBR Green DNA, 72 h; series mostly up to 28.7 µM. The method, boiled down:
as §1

Assay [8] has as its system C2A. The description is as above. The note with it: P. falciparum in erythrocytes, SYBR Green DNA, 72 h; series mostly up to 28.7 µM. The method, boiled down: as §1
The mark [9] stands for this setting: at 28.7 µM (top of the series), parasite line A.
[10] abbreviates: at 28.7 µM (top of the series), parasite line B.
Potency is read from the fitted curve at half-maximal effect.

For `O=C(O)COc1ccc(C(=O)c2cccs2)c(Cl)c1Cl`, the activity, negative = inhibition in assay [1] (setting [9]) is 17.6% and 6.75%; in assay [1] (setting [10]) it was 6.94% and 2.12%. The Potency result in assay [2], in assay [3], in assay [4], in assay [5], in assay [6] and in assay [7] was “inactive” throughout. In assay [8], the Potency entry is “inactive”.

Consider `C=CCN1C(=O)C(CC(C)C)NC1=S` (centres undefined), for which the activity, negative = inhibition is -18.4% and 2.94% in assay [1] (setting [9]); -2.47% and 3.7% in assay [1] (setting [10]). Moreover, the Potency entry in assay [2], in assay [3], in assay [4], in assay [5], in assay [6] and in assay [7] was “inactive” each time. In assay [8], the Potency result is “inactive”.

Regarding `Clc1ccccc1-c1nc(-c2ccncc2)no1`, the results for the activity, negative = inhibition in assay [1] (setting [9]) and in assay [1] (setting [10]) were 11.4% and -1.37%, respectively. Further, the Potency result in assay [2], in assay [4], in assay [6], in assay [7] and in assay [8] was “inactive” each time. The Potency in assay [3] is 10 µM (active).

On to `C=CC(N)CCC(=O)O` (centres undefined), for which the activity, negative = inhibition is 0.626% in assay [1] (setting [9]) and 10.5% in assay [1] (setting [10]). Besides, the Potency result in assay [2], in assay [3], in assay [4], in assay [5], in assay [6] and in assay [7] was “inactive” throughout. The Potency entry in assay [8] was “inactive”.

In the case of `Cc1[nH]cnc1CN1CCc2c(c3ccccc3n2C)C1=O`, the activity, negative = inhibition in assay [1] (setting [9]) is 12%; in assay [1] (setting [10]), 7.41%. In addition, the Potency result in assay [2], in assay [3], in assay [4], in assay [5], in assay [6] and in assay [7] was “inactive” throughout. For the same molecule, the Potency result in assay [8] is “inactive”.

With `Cc1nc2ccccc2n1Cc1ccc(Cl)cc1`, in assay [1] (parasite line A), the Potency was 12.6 µM (active). In addition, the Potency result in assay [2], in assay [7] and in assay [8] was “inactive” in each case.

`c1ccc2sc(SSc3nc4ccccc4s3)nc2c1`: the activity, negative = inhibition was 6.98% in assay [1] (setting [9]) and -5.71% in assay [1] (setting [10]). Also, the Potency result in assay [2], in assay [3], in assay [4], in assay [5], in assay [6] and in assay [7] was “inactive” in each case. Further, the Potency result in assay [8] was “inactive”.

For the molecule `CCCCCCCCCCCCCCCC(=O)OC(C)C`, the Potency entry in assay [2], in assay [3], in assay [4], in assay [5], in assay [6] and in assay [7] was “inactive” each time. Further, the Potency entry in assay [8] was “inactive”.

Take `CCCOC(=O)c1ccc(O)cc1`: the activity, negative = inhibition was 4.05% in assay [1] (setting [9]) and 3.75% in assay [1] (setting [10]). The Potency entry in assay [2], in assay [4], in assay [5], in assay [6], in assay [7] and in assay [8] was “inactive” throughout.

Consider `NC(=O)C(c1ccccc1)(c1ccccc1)[C@@H]1CCN(CCc2ccc3c(c2)CCO3)C1`, for which the activity, negative = inhibition is -17.4% in assay [1] (setting [9]) and -5.16% in assay [1] (setting [10]). In addition, the Potency result in assay [2], in assay [6] and in assay [8] was “inactive” in each case. Moreover, the Potency in assay [3] is 11.2 µM (active).

`Oc1c(Br)cc(Br)c2cccnc12`: the figures for the activity, negative = inhibition in assay [1] (setting [9]) and in assay [1] (setting [10]) were -4.99% and -18.5%, respectively. In addition, the Potency result in assay [2], in assay [4], in assay [6], in assay [7] and in assay [8] was “inactive” throughout.

As for `CC1(C)C[C@@H]1C(=O)N/C(=C\CCCCSC[C@H](N)C(=O)O)C(=O)O`, the activity, negative = inhibition was 10.1% in assay [1] (setting [9]) and -12.7% in assay [1] (setting [10]). Also, the Potency entry in assay [2], in assay [3], in assay [4], in assay [5], in assay [6] and in assay [7] was “inactive” in each case. In addition, in assay [8], the Potency result was “inactive”.

`Cc1cc(O)c2ccccc2c1O`: the activity, negative = inhibition is 7.28% in assay [1] (setting [9]) and -10.1% in assay [1] (setting [10]). Besides, the Potency in assay [2] was 12.6 µM (active). Besides, the Potency entry in assay [4], in assay [5], in assay [6], in assay [7] and in assay [8] was “inactive” throughout.

Regarding `O=C1CN(/N=C/c2ccc(-c3ccc([N+](=O)[O-])cc3)o2)C(=O)N1`, the activity, negative = inhibition in assay [1] (setting [9]) was -11.3%; in assay [1] (setting [10]), -1.58%. The Potency entry in assay [4], in assay [5], in assay [6], in assay [7] and in assay [8] was “inactive” each time.

As to `C=CCCCCCCCCC(=O)O`, the results for the activity, negative = inhibition in assay [1] (setting [9]) and in assay [1] (setting [10]) were 5.45% and 15%, respectively. Besides, the Potency result in assay [2], in assay [3], in assay [4], in assay [5], in assay [6] and in assay [7] was “inactive” throughout. Also, in assay [8], the Potency result is “inactive”.

Regarding `CCOc1ccc2nc(S(N)(=O)=O)sc2c1`, the activity, negative = inhibition in assay [1] (setting [9]) is -5.98%. For the same molecule, the Potency result in assay [2], in assay [3], in assay [4], in assay [5], in assay [6] and in assay [8] was “inactive” in each case.

Take `Nc1cc(-c2ccncc2)c[nH]c1=O`: the values for the activity, negative = inhibition in assay [1] (setting [9]) and in assay [1] (setting [10]) were 17.9% and 15.4%, respectively. The Potency entry in assay [2], in assay [4], in assay [5], in assay [6], in assay [7] and in assay [8] was “inactive” in each case.

On to `CN(C)c1ccc(C(=C2C=CC(=[N+](C)C)C=C2)c2ccccc2)cc1`, for which the Potency was 11.2 µM (active) in assay [1] (parasite line A); 11.2 µM (active) in assay [1] (parasite line B); 2.24 µM (active) in assay [2]; 11.2 µM (active) in assay [3]; 8.91 µM (active) in assay [4]; 11.2 µM (active) in assay [5]. The values for the Potency in assay [6] and in assay [8] were 7.94 µM (active) and 12.6 µM (active), respectively.

With `CCCCCCOc1ccccc1C(N)=O`, the activity, negative = inhibition is -23.7% in assay [1] (setting [9]) and 1.07% in assay [1] (setting [10]). Further, the Potency entry in assay [2], in assay [3], in assay [4], in assay [5], in assay [6] and in assay [7] was “inactive” each time. The Potency entry in assay [8] is “inactive”.

`Cc1ccc(C(=O)c2ccc(CC(=O)O)n2C)cc1`: the activity, negative = inhibition was -5.58% in assay [1] (at 12.8 µM (top of the series), parasite line A) and 10.6% in assay [1] (at 12.8 µM (top of the series), parasite line B). Besides, the Potency result in assay [2], in assay [3], in assay [4], in assay [5], in assay [6] and in assay [7] was “inactive” each time. The Potency entry in assay [8] is “inactive”.

Values taken from PubChem BioAssay (NCATS).
